Compound activity as filed in PubChem.
Only some compounds are listed: those with a hit (about 10% of all), similar ones and a draw of the others.
JMJD2A Tudor inh: qHTS Assay for Inhibitors of JMJD2A-Tudor Domain; Lysine-specific demethylase 4A (Homo sapiens), O75164; AlphaScreen JMJD2A-Tudor / H3K4me3 peptide binding; Potency, µM (doses to about 114 µM), most hits filed as inhibitors; hit rate 4.4% among 390,000; AID 504339, 2011; further: nearly all actives have a fitted effect of over 50% in size
GLS inh: qHTS for Inhibitors of Glutaminase (GLS). AID 624170, 2012. hit rate 0.21% among 410,000. Potency, µM (series often up to 45.5 µM), actives largely listed as inhibitors. GLS enzymatic activity, qHTS titration
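Read-out is an Amplex red fluorescence increase coupled through glutamate oxidase and HRP, measured before and after 30 min room-temperature incubation. hKGA is in 45 mM KH2PO4 (pH 8.2) with 0.02% Tween-20; glutamine added as 1mM solution.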
BAZ2B block: qHTS Assay for Inhibitors of BAZ2B. AID 504333, 2011. hit rate 4.4% among 360,000. Potency, µM (titrated, usually from 114 µM), hits mostly inhibitors. Bromodomain adjacent to zinc finger domain protein 2B (Homo sapiens), Q9UIF8. AlphaScreen BAZ2B-H3K14Ac peptide displacement; further: nearly all actives have a fitted effect of over 60% in size
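BAZ2B 50 nM plus b-H3(5-23)K14Ac 50 nM, PBS pH 7.4/0.01% Tween-20, 30 min RT; compound added (max 110 uM), 30 min RT; streptavidin donor/Ni-chelate acceptor beads 10 ug/mL final, 20 min dark; AlphaScreen read.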
G9a inh: qHTS Assay for Inhibitors of Histone Lysine Methyltransferase G9a. Histone-lysine N-methyltransferase EHMT2 (Homo sapiens), Q96KQ7. G9a H3K9 monomethylation, AlphaScreen, 2 h. Potency, µM (highest dose often 102 µM), actives largely listed as inhibitors. hit rate 8.8% among 350,000. AID 504332, 2011; further: nearly all actives have a fitted effect of over 75% in size
Target sequence (Q96KQ7 913-1193 limits assumed): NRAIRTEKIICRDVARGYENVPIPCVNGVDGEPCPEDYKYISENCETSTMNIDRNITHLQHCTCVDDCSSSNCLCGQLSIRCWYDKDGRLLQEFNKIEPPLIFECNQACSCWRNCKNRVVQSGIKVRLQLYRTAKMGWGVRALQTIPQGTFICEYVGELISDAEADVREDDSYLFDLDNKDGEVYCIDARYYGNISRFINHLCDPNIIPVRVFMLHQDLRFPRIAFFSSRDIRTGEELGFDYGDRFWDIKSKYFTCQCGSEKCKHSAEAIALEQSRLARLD
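Quantitative HTS format: methyltransferase activity on a biotin-tagged H3K9 peptide is measured by AlphaScreen, using a rabbit anti-monomethyl-H3K9 antibody with streptavidin donor and anti-IgG acceptor beads. Final levels are 20 nM enzyme, 500 nM peptide, 20 uM SAM; 2 h RT.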
HP1b chromo inh: HTS for Inhibitors of HP1-beta Chromodomain Interactions with Methylated Histone Tails; Chromobox protein homolog 1 (Homo sapiens), P83916; hit rate 0.56% among 390,000; AlphaScreen HP1-beta / biotin-H3K9me3 peptide binding; AID 540317, 2011; Potency, µM (titrated, usually from 114 µM), most hits filed as inhibitors; further: nearly all actives have a fitted effect of over 70% in size
Target sequence (P83916 whole entry, looked up): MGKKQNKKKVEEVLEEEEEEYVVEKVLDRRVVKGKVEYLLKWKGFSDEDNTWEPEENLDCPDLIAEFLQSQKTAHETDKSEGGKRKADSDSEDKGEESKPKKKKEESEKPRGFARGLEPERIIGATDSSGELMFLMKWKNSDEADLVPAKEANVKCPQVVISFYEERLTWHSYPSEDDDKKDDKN
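AlphaScreen: HP1-beta (50 nM) preformed 30 min with biotin-H3(1-18)K9me3 peptide (50 nM) in PBS pH 7.4, 0.01% Tween-20. Compound added for 30 min at RT, then streptavidin donor/nickel chelate acceptor beads (10 ug/mL) for 30 min.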
Hits are given with their value; – = inactive; ? = inconclusive; · = no result shown; ! = not confirmed by another sample; [ ] = another dose, or the depositor's remark. The call rests on the fitted dose curve; in most records, active means well fitted curve in the direction sought with a large enough effect; inconclusive means small, poorly fitted or top-dose-only effect, or another doubt; inactive means no such curve, though single readings can be large; an effect the other way counts as inactive or inconclusive.

SMILES	JMJD2A Tudor inh	GLS inh	BAZ2B block	G9a inh	HP1b chromo inh
COCCNc1nnc(SCC(=O)NC(=O)c2ccccc2OC)s1	–	–	–	·	–
COC(=O)/C=C1\SC(N2CCOCC2)=C(c2ccc(OC)cc2)C1=O	–	–	44.7µM	2µM	–
CC(C)(C)OC(=O)N1CCC(C(=O)N[C@@H](Cc2ccccc2)C(=O)O)(c2ccccc2)CC1	–	–	–	–	–
CCc1cccc2sc(N3CCN(C(=O)c4ccc([N+](=O)[O-])o4)CC3)nc12	22.4µM	–	?	31.6µM	?
Cc1cccc2cc(CN(CC3CCCO3)C(=O)c3cccnc3)c3nnnn3c12 (stereo not given)	–	–	–	–	–
Cc1ccc(CSc2nnc(SCC(=O)N/N=C/c3c[nH]c4ccccc34)s2)cc1	?	–	20µM	?	–
COc1cc2[nH]c(=O)n(CCCCCC(=O)N3CCN(c4ccccn4)CC3)c(=O)c2cc1OC	–	–	–	?	–
Cc1nn(-c2ccc(N3CCCC3)nn2)c(C)c1CCC(=O)Nc1ccccc1	–	–	–	–	–
COc1cc2ccccc2cc1C(=O)NNC(=O)c1ccccc1O	·	·	–	·	·
O=c1oc2ccccc2nc1/C=C(O)/C=C\c1ccccc1	–	–	?	56µM	–
Cc1ccc(NC2(c3ccccc3)C(=O)c3ccccc3C2=O)cc1F	?	–	?	13µM	–
CS(=O)(=O)Nc1ccc(C2=NN(S(=O)(=O)c3ccc(F)cc3)C(c3ccco3)C2)cc1 (stereo not given)	–	–	–	50µM	–
CN1C(=O)c2oc3ccc(Br)cc3c(=O)c2C1c1ccncc1 (stereo not given)	·	·	–	15.8µM	·
CN(CCCS(=O)(=O)[O-])c1ccc(/C=C/c2ccc3ccccc3[n+]2C)cc1	?	–	?	31.6µM	–
CCc1cc2c(CN3CCN(Cc4ccccc4)CC3)cc(=O)oc2cc1O	?	–	?	45µM	–
C#CCOCCOCCOCCNc1nc(N2CCOCC2)nc(N2CCN(C(=O)[C@H](Cc3cc4ccccc4[nH]3)n3cc([C@@H](N)CC(C)C)nn3)CC2)n1	?	–	–	?	–
COc1ccc(S(=O)(=O)N2CCOCC2)cc1NC(=O)CSc1n[nH]c(C(C)C)n1	–	–	–	28µM	–
CC(C)C[C@H](NC(=O)NC1CCCc2ccccc21)C(=O)O (stereo not given in full)	–	–	–	–	–
COc1ccc(Cl)cc1N(CC(=O)Nc1ccccc1C(=O)N1CCCC1)S(C)(=O)=O	–	–	–	–	–
Cc1nn(CCc2n[nH]c(=S)n2-c2ccc(F)c(Cl)c2)c(C)c1[N+](=O)[O-]	–	–	–	?	–
CN1CC(=O)NC1=NC(=O)c1ccc(Cl)c(S(=O)(=O)N2CCCCCC2)c1	–	–	–	–	–
COc1ccc(N2CCN(CCNC(=O)Nc3ccc(Cl)cc3)CC2)cc1	–	–	–	8.9µM	–
COC(=O)c1cc(NC(=O)c2ccccc2)c(=O)oc1C/C=N\OCc1ccc(Cl)cc1Cl	–	–	–	39.8µM	–
CSc1ccccc1OCc1cc(C(=O)N(C)Cc2nonc2C)no1	–	–	–	–	–
CC(=O)c1ccccc1OCCn1nc(C(=O)O)c2ccccc2c1=O	–	–	–	?	–
SMILES	JMJD2A Tudor inh	GLS inh	BAZ2B block	G9a inh	HP1b chromo inh
COc1cc(/C=C2\C(=O)ON=C2c2ccccc2)cc(Cl)c1O	22µM	?	45µM	35µM	45µM
COC(=O)c1cc(C)sc1NC(=O)CSc1ncccn1	–	–	–	10µM	–
COc1ccc(NC(=S)N/N=C/c2cccn2Cc2ccccc2F)cc1	–	–	–	?	–
O=C(/C=C/c1ccc(-c2ccccc2[N+](=O)[O-])o1)c1ccc(F)cc1	?	–	22µM	35µM	?
Cc1ccc(-n2[nH]c(C)c(C=Nc3cc(C)ccn3)c2=O)cc1	–	–	–	?	–
O=C(O)Cn1nnc(-c2cccs2)n1	–	–	–	–	–
O=C(Cn1cnc2ccccc2c1=O)Nc1nnc(SCc2ccccc2)s1	–	–	–	–[12.7 µM]	–
COCCCNC(=O)c1cccc2c(-c3ccnn3C)coc12	·	–	·	·	·
Cc1ccc(C(=O)C[n+]2ccccc2)cc1	–	–	–	14µM	–
COCC(=O)OCn1nnc2ccccc2c1=O	–	–	–	–[0.501 µM]	–
CCNc1ccc(Br)cc(C(=O)/C=C/c2ccccc2Cl)c1=O	45µM	–	·	·	–
COc1ccc2ccccc2c1/C=N/Nc1cccc(C(=O)O)c1	–	7.9µM	?	45µM	–
Cc1cccc(Cc2c(C)[nH]c(=O)c(C#N)c2C)c1	–	–	89.1µM	–	–
S=C1NCCNC(=S)NCCOCCOCCN1	40µM	–	–	–	–
CCOC(=O)C1CCN(C(=O)c2ccccc2NS(=O)(=O)c2ccc(F)c(F)c2)CC1	–	–	–	?	–
CN(C)c1ccc(NC(=O)Cn2cc3c(n2)CCCC3)cc1	50µM	–	40µM	28µM	?
COC(=O)C1=CN(c2cc(C)cc(C)c2)C=C(C(=O)OC)C1c1ccc(OC)c(O)c1	?	–	–	–	–
CC(=O)CC1OC(=O)C(Br)=C1NCc1ccccc1 (stereo not given)	–	–	–	35.5µM	–
COc1nccnc1NS(=O)(=O)c1ccc(NC(=O)c2ccc(F)cc2)cc1	–	–	–	–	–
Cc1nn(CC(=O)Nc2ccccc2C(F)(F)F)c(=O)c2cccn12	8.91µM!	–	22.4µM!	3.16µM!	?
O/N=C\c1cccn1-c1ccc(Br)cc1	79µM	–	?	?	–
CCn1c(SCC(=O)c2ccccc2)nnc1-c1ccoc1C	–	–	–	–	–
COc1ccc(C(=O)CC2OC(=O)c3ccccc32)cc1OC (stereo not given)	–	–	–	–	–
O=C(O)CCC(=O)/C=C/c1ccccc1	–	–	–	–	–
CC1(c2ccc3ccccc3c2)NC(=O)N(CC(=O)N2CCN(Cc3ccc(C#N)cc3)CC2)C1=O (stereo not given)	–	–	–	?	–
SMILES	JMJD2A Tudor inh	GLS inh	BAZ2B block	G9a inh	HP1b chromo inh
CCOC(=O)COc1nc(-c2ccco2)cc(-c2ccco2)c1C#N	–	–	–	–	–
CCc1c(C)sc2nc3c(C(=O)N4CCOCC4)cc(C(=O)c4cc(F)ccc4O)cn3c(=O)c12	?	–	·	?	–
CN1CCc2[nH]c3ccc(C(=O)NN)cc3c2C1	–	–	–	–	–
CNC(=O)c1ccc(NC(=O)CN2c3cccc4cccc(c34)S2(=O)=O)cc1	–	–	–	44.7µM	–
Nn1cnnc1SC1CCCCC1NS(=O)(=O)c1ccccc1 (stereo not given)	–	–	71µM	?	–
CCn1nc(C)cc1C(=O)N1CCCC(Nc2ccc(C(C)C)cc2)C1 (stereo not given)	–	–	?	50µM	–
O=C1c2ccccc2C(=O)N1N(c1ccccc1)c1ccccc1	–	–	·	·	–
O=C(O)c1ccccc1C(=O)Nc1ccc(Nc2ccccc2)cc1	·	–	·	·	·
